Results as given in article PMC7819943, “Rice protein-binding microarrays: a tool to detect cis-acting elements near promoter regions in rice”.
Over roughly 68,000 sequences, “fluorescence intensity (a.u.)” has its median near 9,100; the highest 2% begin near 16,000. For the sample, the highest values were picked, then their nearest neighbours and some sequences at random.

What follows are sequences tested against OsWRKY34 (Oryza sativa, UniProt Q0JBA9 1-250) (assay: protein-binding microarray (RPBM); PBS, 2% BSA, 51.3 ng/ul salmon testes DNA, 50 uM zinc acetate, 200 nM TF, 25 C, 1 h; high values mean tight binding). Conditions: protein: recombinant; tags: N-terminal polyhistidine and DsRed monomer fusion (pET32a); label: CyDye5-dUTP incorporated in the synthesized complementary strand; 3' TTTTT single-stranded linker to array surface; dsDNA, one strand shown.
OsWRKY34, sequence (Q0JBA9 entry or part of it): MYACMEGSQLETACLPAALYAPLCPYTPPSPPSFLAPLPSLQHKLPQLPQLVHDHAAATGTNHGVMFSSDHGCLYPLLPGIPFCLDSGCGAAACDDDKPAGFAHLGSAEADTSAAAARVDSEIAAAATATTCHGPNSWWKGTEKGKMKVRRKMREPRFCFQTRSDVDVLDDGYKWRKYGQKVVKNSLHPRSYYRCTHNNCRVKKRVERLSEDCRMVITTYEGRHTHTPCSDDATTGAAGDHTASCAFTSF
Method in brief: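 A custom Agilent array was converted to double-stranded form by primer extension with Cy5-dUTP and blocked with 2% BSA. Protein at 200 nM in PBS with 2% BSA, salmon testes DNA and 50 µM zinc acetate was applied for 1 h at 25 °C, followed by washing. The proteins were polyhistidine–DsRed N-terminal fusions of transcription factors, expressed in E. coli BL21-CodonPlus and Ni–NTA-purified. The binding signal is per-feature fluorescence intensity (arbitrary units) from an Axon 4000B scanner.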
In the case of “CTTTTCTTTTCAATTTTTTGAGCGTTGACCATACTTAAATCGGAGTCACCTAGTGCAG”, the binding signal is reported as 14800 fluorescence intensity (a.u.).
In the case of “TTTACCTCTCTGCCGGCCTTTGCACGCTTGTAGCCCACCACGGAGTCACCTAGTGCAG”, the binding signal is reported as 9670 fluorescence intensity (a.u.).
In the case of “GGGAGGAGGAGGAGGAGAAGGGCGGCGGGAGGAGGGGCGACGGAGTCACCTAGTGCAG”, the binding signal is reported as 14000 fluorescence intensity (a.u.).
In the case of “GGCGCTTCTAGGGTTTGGTGGGGTTCGGGCGGGCGCGCCGCGGAGTCACCTAGTGCAG”, the binding signal is reported as 15600 fluorescence intensity (a.u.).
“ACCAACCAACCACTGCTCTCGCCGCGCCGTCCTCTTCATCCGGAGTCACCTAGTGCAG” was tested, and the binding signal was 18200 fluorescence intensity (a.u.).
In the case of “GTCGGGTTCGGGTACTGTTGATGCTGATCGAGATGGTCCTCGGAGTCACCTAGTGCAG”, the binding signal is reported as 8650 fluorescence intensity (a.u.).
“CAACGAAAATACTAACAACATGCACCTGGCCGCGTTGACCCGGAGTCACCTAGTGCAG” was tested, and the binding signal was 13900 fluorescence intensity (a.u.).
“ACATCCTTCTGGGTTGATTTTTTTCTATAGAGGGGTAGGTCGGAGTCACCTAGTGCAG” was tested, and the binding signal was 8590 fluorescence intensity (a.u.).
In the case of “ATCCGATCTCTCTTCTCATTCTCTTCTCTTGGTTTGGGGTCGGAGTCACCTAGTGCAG”, the binding signal is reported as 8220 fluorescence intensity (a.u.).
With “CTGAAGTGAGGGAGGGGAGGAGGTGGTGGTGGTGGGGAAGCGGAGTCACCTAGTGCAG” the binding signal was 15600 fluorescence intensity (a.u.).
With “TGGTGGGCGGTGGAGTTATTTTCTTAATAGAGCATTGAGACGGAGTCACCTAGTGCAG” the binding signal was 23900 fluorescence intensity (a.u.).
In the case of “CAAGTCACGTATAAAATATTAATCATGTTTTATCATCTAACGGAGTCACCTAGTGCAG”, the binding signal is reported as 8050 fluorescence intensity (a.u.).
“CTCCTTTTGCGCTGCTTCTCCTCGCCGCCACCGTGTAGCGCGGAGTCACCTAGTGCAG” was tested, and the binding signal was 8230 fluorescence intensity (a.u.).
“TGTTTTCACTTTCCTCTTCAGTCTTCTTCCTTCTTTCGTTCGGAGTCACCTAGTGCAG” was tested, and the binding signal was 9140 fluorescence intensity (a.u.).
“GTACACGTTACCCGCGTGGGTGTGGGTATGGGGATGATTTCGGAGTCACCTAGTGCAG” was tested, and the binding signal was 11700 fluorescence intensity (a.u.).
“ACACAGCCACACACCAACATGCCCTTCAGGTCTTCACACTCGGAGTCACCTAGTGCAG” was tested, and the binding signal was 9550 fluorescence intensity (a.u.).
In the case of “TCCTCTCTGTCTTCTGTCTTCTCTTCTTCTTCCTCACCAACGGAGTCACCTAGTGCAG”, the binding signal is reported as 11600 fluorescence intensity (a.u.).
In the case of “TGCTTGTACAGTTTCCGGTTTCTTTGCCATTTCGTTTACACGGAGTCACCTAGTGCAG”, the binding signal is reported as 20000 fluorescence intensity (a.u.).
In the case of “CATGGCCTAGTTGGGGTGTTGCGTATGTAATTTATCTGTCCGGAGTCACCTAGTGCAG”, the binding signal is reported as 8100 fluorescence intensity (a.u.).
“GCTAGATTGGATAAGGAGGGGAGGAGGGTGGAGGGGAGGGCGGAGTCACCTAGTGCAG” was tested, and the binding signal was 22700 fluorescence intensity (a.u.).
With “CCGCATTTTAATGTATGACGTCATTGACTTTTCGATCAACCGGAGTCACCTAGTGCAG” the binding signal was 10200 fluorescence intensity (a.u.).
With “GTCGGTGGAGCGGCCCTTTTTATTTCTGTGGGAGGAGGGTCGGAGTCACCTAGTGCAG” the binding signal was 9300 fluorescence intensity (a.u.).
“AAGCGGTACCATGGGCGGGAGGGTATTTCTGTCCTTTTGTCGGAGTCACCTAGTGCAG” was tested, and the binding signal was 17600 fluorescence intensity (a.u.).
“CCACGACACCGCTTCCAGCCCACGCAACCCTCGAACAATGCGGAGTCACCTAGTGCAG” was tested, and the binding signal was 8170 fluorescence intensity (a.u.).
In the case of “TTGATACCGTTGACTTTTTAGCACATGTTTGACCATTCATCGGAGTCACCTAGTGCAG”, the binding signal is reported as 39400 fluorescence intensity (a.u.).
For “GGTTCTCTTTTCTTTTCTTTTCTTTTCTCCTGGAGTTTTTCGGAGTCACCTAGTGCAG”, the binding signal was 9120 fluorescence intensity (a.u.).
In the case of “TTTTGACGACCCTAGCAATATTGCTATACACTCTTCATTCCGGAGTCACCTAGTGCAG”, the binding signal is reported as 10700 fluorescence intensity (a.u.).
For “TTTTCTTTTTTCCCGCACTTTCTTTTCTTCCCGGAGATGTCGGAGTCACCTAGTGCAG”, the binding signal was 8400 fluorescence intensity (a.u.).
For “AGGAGGTGTAGTAGGGTAGTGTAGGAGGTGTAGTGGAGTACGGAGTCACCTAGTGCAG”, the binding signal was 8450 fluorescence intensity (a.u.).
“GGCGGCATCTCGCTCTACCGCGGGTGGGGCTTCGACTCCGCGGAGTCACCTAGTGCAG” was tested, and the binding signal was 12100 fluorescence intensity (a.u.).
For “TCCAGAAGACACCCGCCTGCTCCACTGCCGTTCCTGTCGACGGAGTCACCTAGTGCAG”, the binding signal was 9120 fluorescence intensity (a.u.).
In the case of “AACTTCAGTCCTTTTCCATCACATCAACCTGTCATATACACGGAGTCACCTAGTGCAG”, the binding signal is reported as 8220 fluorescence intensity (a.u.).
For “AGCCATCCGGCCGCGGCCCGTCACAGGTAACTAGTCATTTCGGAGTCACCTAGTGCAG”, the binding signal was 9260 fluorescence intensity (a.u.).
For “GTGTTGTGTTCATCTCCTTCGTTTACTTCTCTTCTCCTCTCGGAGTCACCTAGTGCAG”, the binding signal was 11500 fluorescence intensity (a.u.).
“TAGGTGGTGTTTGGTTTATGGATCAGGTGGGTTGGGTTGGCGGAGTCACCTAGTGCAG” was tested, and the binding signal was 8740 fluorescence intensity (a.u.).
For “CTGATTCATTATACTAGGAGGGGTGGGAGGGAGGGAGTACCGGAGTCACCTAGTGCAG”, the binding signal was 18800 fluorescence intensity (a.u.).
In the case of “ATATTTTAATGAATGACACTGTTGACTTTTTGACAAACGTCGGAGTCACCTAGTGCAG”, the binding signal is reported as 13300 fluorescence intensity (a.u.).
For “CACCACCCAGATCTGTCTCGTCTCTGTTCTTGCCTTCGCTCGGAGTCACCTAGTGCAG”, the binding signal was 11900 fluorescence intensity (a.u.).
“CAAACAGAGCACACCTTTTTCCAGGACATTTGTCAATATTCGGAGTCACCTAGTGCAG” was tested, and the binding signal was 9180 fluorescence intensity (a.u.).
For “AAGCCAACCCAACCCGCACCTTCTCGCTGCTTCTACTACTCGGAGTCACCTAGTGCAG”, the binding signal was 13100 fluorescence intensity (a.u.).
“CTAAATGTTTGACGCCGTTGACTTTTTAAATATGTTTGACCGGAGTCACCTAGTGCAG” was tested, and the binding signal was 32300 fluorescence intensity (a.u.).
“TGTGATTTGCACCGCATACTTTCCCCGACAATAGATCATCCGGAGTCACCTAGTGCAG” was tested, and the binding signal was 8850 fluorescence intensity (a.u.).
